# Source: PubChem (The Scripps Research Institute Molecular Screening Center)
# Rows were chosen to be rich in hits. Some 2.3% of all compounds tested hit in one or more screens of this group.
# CHO-K1 Ca antag: nonselective inhibitor or artifact in parental CHO-K1 cells; ATP-induced calcium, Fluo-8 fluorescence; inhibition, % at 3 µM; 360,000 tested, 0.6% active;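 active = inhibition above a per-plate cutoff, the plate's mean sample inhibition plus 3 SD, cut at about 24% in these data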
# M1 ag: activates human CHRM1 receptor. 360,000 tested, 0.33% active. CHO-K1 hM1, Fluo-8 calcium fluorescence, agonist mode; 0% DMSO, 100% acetylcholine EC100. P11229. activation, % at 3 µM. AID 588814;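 active = activation above the run's mean compound activation plus 3 SD, cut at about 16% in these data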;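 note: peak over basal fluorescence ratio within a 140 s kinetic read after compound addition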
# Target sequence (P11229 whole entry, looked up): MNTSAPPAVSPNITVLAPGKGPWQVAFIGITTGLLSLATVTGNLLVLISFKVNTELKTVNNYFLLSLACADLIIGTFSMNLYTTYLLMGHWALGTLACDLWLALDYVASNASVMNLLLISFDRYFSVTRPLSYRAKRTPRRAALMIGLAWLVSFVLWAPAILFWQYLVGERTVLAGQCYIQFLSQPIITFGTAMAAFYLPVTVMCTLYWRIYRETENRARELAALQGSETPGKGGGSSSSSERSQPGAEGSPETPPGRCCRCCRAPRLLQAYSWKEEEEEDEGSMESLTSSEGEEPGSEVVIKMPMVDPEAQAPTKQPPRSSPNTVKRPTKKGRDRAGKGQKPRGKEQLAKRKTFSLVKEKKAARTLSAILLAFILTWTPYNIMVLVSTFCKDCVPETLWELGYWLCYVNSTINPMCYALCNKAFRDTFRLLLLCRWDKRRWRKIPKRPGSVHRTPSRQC
# M1 PAM parental: nonselective activator or artifact in parental CHO-K1 calcium assay; ATP EC20, Fluo-8 calcium fluorescence; 0% at ATP EC20, 100% at ATP max; activation, % at 3 µM; 360,000 tested, 0.02% active;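 active = activation above the run cutoff, the mean activation of all test compounds plus 3 SD, cut at about 40% in these data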;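 note: peak over basal fluorescence ratio in a 140 s read after ATP addition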
# CHRM1 PAM: potentiates human M1 receptor response to acetylcholine | 360,000 tested, 0.088% active | activation, % at 3 µM | P11229 | CHO-K1 hM1, Fluo-8 calcium fluorescence, ACh EC20; 0% = ACh EC20, 100% = maximal ACh; in the data active = activation above about 19%, passing the limit was not always enough
# M1 ag parental: M1 agonist counterscreen hit in parental CHO-K1 cells; Fluo-8 calcium fluorescence; scaled to maximal ATP response, vehicle zero; activation, % at 3 µM; 360,000 tested, 0.48% active; in the data active = activation above about 15%;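 note: untransfected CHO-K1 host cells lacking M1 receptor as counterscreen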
# M1 antag: antagonists of human M1 muscarinic receptor; CHO-K1 hM1, Fluo-8 calcium fluorescence, ACh EC80 antagonist; P11229; inhibition, % at 3 µM; AID 588852; 360,000 tested, 1.3% active;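 active = percent inhibition above its own plate's cutoff, namely the mean of that plate's compound wells plus 3 SD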;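 note: peak over basal fluorescence ratio during 140 s after agonist addition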
# A number is an active result; n = inactive; x = no result given.
SMILES,CHO-K1 Ca antag,M1 ag,M1 PAM parental,CHRM1 PAM,M1 ag parental,M1 antag
CCCS(=O)(=O)NC(=O)C1(C)CCCN(C(=O)c2ccc(F)cc2Cl)C1 (stereo not drawn),n,n,n,n,n,n
CC(=O)c1ccc(OCc2cc(C(=O)N3CCC(c4ccncc4)CC3)no2)cc1,n,n,n,n,15.2,n
Cc1cccc[n+]1CC(=O)Nc1ccc([N+](=O)[O-])cc1Cl,n,n,n,n,n,35.7
CCOC(=O)C1CCN(CC(C)(C)NS(=O)(=O)c2ccc(C)cc2)CC1,n,n,n,27.5,n,n
O=C(CN1C(=O)S/C(=C/c2cccs2)C1=O)N1CCOCC1,n,n,n,n,n,38
CCOC(=O)C1=C(COC(=O)COc2ccc(Br)cc2)NC(=O)NC1C (stereo not drawn),n,n,n,n,n,n
Cc1ccc(N)c2c1OCCC2=O,n,n,n,n,n,n
COc1ccc(C(=O)Nc2ccc(Cl)c(S(=O)(=O)N3CCOCC3)c2)cc1,n,n,n,n,17.3,n
O=C(NCc1ccccc1Cl)C1CCCN(c2ncnc3c2nc2n3CCCCC2)C1 (stereo not drawn),n,n,n,n,n,n
COc1ccc(C2CCCN2C(=S)Nc2ccc(C)cc2Cl)cc1OC (stereo not drawn),n,n,n,n,n,n
Cc1ccc(OCc2cn3cccnc3n2)cc1,67.0,n,n,n,95.3,n
CCOC(=O)Cc1csc(SCC(=O)NC2CCS(=O)(=O)C2)n1 (stereo not drawn),n,n,n,n,n,n
O=C(c1ccccc1Cl)N1CCNCC1,n,n,n,n,n,n
Cc1ccccc1C(=O)NNC(=S)NC(=O)c1ccccc1,n,63,n,n,55,n
COc1cc(C)ccc1OCc1cc(C(=O)N2C[C@H]3CC[C@H]2C3)no1,n,n,n,n,n,n
CCOC(=O)C1=C[C@@H](CC)N(S(=O)(=O)c2ccc(C)cc2)[C@H]1c1ccccc1,n,n,n,n,n,n
Cc1cc(=O)c(C(=O)Nc2ccc(N3CCOCC3)cc2N2CCOCC2)nn1-c1ccccc1Cl,n,n,n,n,n,n
CN(Cc1ccc(C(C)(C)C)cc1)C(=O)C1CCN(C(=O)Nc2ccccc2)CC1,n,n,n,n,n,n
CN(C)CCCN(C(=O)COc1ccc(Cl)cc1)c1nc2cc3c(cc2s1)OCO3,n,n,n,n,n,n
c1ccc(Cn2c(NCc3ccco3)nc3ccccc32)cc1,25,n,n,n,n,n
CCOC(=O)c1[nH]c2ccc(Br)cc2c1NC(=O)CCN1CCC(C)CC1,n,n,n,n,n,31.9
O=C(c1ccccc1)c1ccc(OCCOCCN2CCN(Cc3ccccc3)CC2)cc1,n,n,n,n,n,87
COC(=O)c1cc(NS(=O)(=O)c2ccc(C(C)C)cc2)ccc1N1CCOCC1,n,n,n,n,n,n
O=C(NN1C(=O)C2C(c3ccccc3)C=CC(c3ccccc3)C2C1=O)c1cccc(Br)c1 (stereo not drawn),n,n,n,n,n,81
COc1ccc(NC2CCCN(C(=O)c3cc(CC(C)C)nc(N)n3)C2)cc1 (stereo not drawn),n,n,n,n,n,n
SMILES,CHO-K1 Ca antag,M1 ag,M1 PAM parental,CHRM1 PAM,M1 ag parental,M1 antag
Cn1c(=O)[nH]c2c(nc(-c3ccc(Cl)cc3)n2C)c1=O,28.7,n,n,n,n,n
CCN(CC(=O)Nc1ccc(OC)cc1)C(=O)Cc1ccsc1,n,n,n,27.2,n,n
OC(CNCCc1ccc(C(F)(F)F)cc1)COC(c1ccccc1)c1ccccc1 (stereo not drawn),n,n,n,n,n,76.2
c1ccc(-c2csc3ncnc(NCc4ccccn4)c23)cc1,n,n,n,n,n,42.9
CCCCNC(=O)c1ccc2c(c1)N(CC)C(=O)c1ccccc1S2(=O)=O,n,n,n,n,n,33.5
COCc1ccc(CN2CCC(n3nccc3NC(=O)c3ccc4c(c3)OCO4)CC2)o1,n,n,n,n,n,n
CCOC(=O)Cc1csc(NC(=O)c2sc3nc4ccc(C)cc4cc3c2N)n1,n,n,n,34.0,n,n
